The source of these data is PubChem BioAssay (EPA / NIEHS).

Activity calls are given as the source filed them. Rule for the calls: active = hit-call score of the fitted dose curve at least 0.9, where 1 is the maximum; inactive = score below 0.9.

Assay [1] is described as follows: CEETOX_H295R_OHPROG: CeeTox H295R High-throughput Steroidogenesis Assay for OH-Progesterone (OHPROG) (AID 2283435).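 For AC50: human adrenal H295R cells primed 48 h with 10 µM forskolin; 17alpha-hydroxyprogesterone secreted into medium measured by HPLC-MS/MS.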 As to conditions: actives raise or lower the signal. The essentials:
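Secreted 17alpha-hydroxyprogesterone is read by tandem MS from media of forskolin-primed H295R cells dosed with chemical for 48 h. Activity is fitted in both directions against DMSO baseline; cytotoxic concentrations are re-tested diluted.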

Assay [2] is described as follows: CEETOX_H295R_CORTIC: CeeTox H295R High-throughput Steroidogenesis Assay for Corticosterone (CORTIC) (AID 2283437).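 For AC50: human H295R adrenal cells prestimulated with forskolin before chemical exposure.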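 Note: corticosterone secreted into medium quantified by mass spectrometry.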 The following applies: actives raise or lower the signal. The method, boiled down:
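Corticosterone secreted into medium is measured by reverse-phase HPLC with tandem MS following liquid-liquid extraction. Cells are forskolin-stimulated (10 uM, 48 h) before 48 h test exposure; activity fitted in both directions against DMSO.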

The nature of assay [3]: CEETOX_H295R_CORTISOL: CeeTox H295R High-throughput Steroidogenesis Assay for Cortisol (AID 2283438).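 Note: cortisol secreted into medium quantified by LC-MS/MS.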 The following applies: actives raise or lower the signal. The method, boiled down: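 Human adrenocortical H295R cells (passage ≤10) received test chemicals for 48 h after forskolin priming. Secreted cortisol was measured by LC-MS/MS.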
A short description of assay [4]: CEETOX_H295R_DOC: CeeTox H295R High-throughput Steroidogenesis Assay for DOC (AID 2283439). As to conditions: actives raise or lower the signal. The method, boiled down:
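Secreted DOC was quantified from H295R media by HPLC-MS/MS after 48 h chemical exposure following 48 h forskolin (10 uM) prestimulation. Values were fitted in both directions relative to DMSO, the negative control and baseline.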

Assay [5] in a line: CEETOX_H295R_PROG: CeeTox H295R High-throughput Steroidogenesis Assay for Progesterone (PROG) (AID 2283442).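 For AC50: human H295R adrenal cells primed with 10 µM forskolin before dosing.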 As to conditions: actives raise or lower the signal. The essentials: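 Progesterone secreted by human H295R cells was measured by LC-MS/MS following 48 h chemical exposure at 0.1% DMSO, preceded by 48 h forskolin (10 uM) stimulation. Same-well MTT viability; cytotoxic concentrations diluted 10- or 100-fold and retested.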

The nature of assay [6]: CEETOX_H295R_ANDR: CeeTox H295R High-throughput Steroidogenesis Assay for Androstenedione (ANDR) (AID 2283436).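 Note: human H295R adrenal cells exposed for 48 h with androstenedione measured in medium.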 The following applies: actives raise or lower the signal. The essentials: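 Read-out is androstenedione secreted into medium, measured by tandem mass spectrometry after liquid-liquid extraction. Cells were H295R, dosed for 48 h per modified OECD 456; activity fitted in both directions relative to DMSO.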

Read-out in assay [7]: Tumor necrosis factor receptor superfamily member 6 (Homo sapiens) (UniProt P25445)
Briefly: LTEA_HepaRG_FAS: Life Technologies and Expression Analysis (LTEA) Assay for Fas cell surface death receptor (FAS) using HepaRG (AID 2283447). As to conditions: mRNA level, 48 h; actives raise or lower the signal. The method, boiled down:
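FAS transcript level was measured by TaqMan qRT-PCR against three housekeeping genes after 48 h chemical exposure. Cells were HepaRG, 0.5% DMSO vehicle, with a top concentration of 100 uM and half-log dilutions over eight points, in duplicate.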

Read-out in assay [8]: Fatty acid synthase (Homo sapiens) (UniProt P49327)
Put plainly: LTEA_HepaRG_FASN: Life Technologies and Expression Analysis (LTEA) Assay for Fatty Acid Synthase (FASN) using HepaRG (AID 2283448). The following applies: mRNA level, 48 h; actives raise or lower the signal. The method, boiled down:
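Transcript-level assay: HepaRG liver cells are treated for 48 h across an eight-point range topping at 100 uM, and FASN mRNA, normalized to three housekeeping genes, is compared with DMSO controls in both directions.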

Assay [9] can be described thus: CEETOX_H295R_ESTRADIOL: CeeTox H295R High-throughput Steroidogenesis Assay for Estradiol (AID 2283440).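 Note: estradiol secreted into medium quantified by LC-MS/MS after dansyl derivatisation.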 As to conditions: actives raise or lower the signal. As for the experimental part: CEETOX_H295R is a cell-based, multiplexed-readout assay that uses H295R, a human adrenal gland cell line, with measurements taken at 48 hours after chemical dosing in a 96-well plate.CEETOX_H295R_ESTRADIOL is one of 23 assay component(s) measured or calculated from the CEETOX_H295R assay. It is designed to make measurements of hormone induction, a form of inducible reporter, as detected with absorbance signals by HPLC-MS-MS technology.Data from the assay component CEETOX_H295R_ESTRADIOL was analyzed into 1 assay endpoint. This assay endpoint, CEETOX_H295R_ESTRADIOL, was analyzed with bidirectional fitting relative to DMSO as the negative control and baseline of activity. […]
Cell culture and media preparation procedures were conducted in accordance with OECD Test No. 456 guidelines, with minor modifications. […] For steroid quantification, media samples were shipped to OpAns, LLC (Durham, NC) on dry ice, and samples were thawed to room temperature prior to liquid-liquid extraction. […] Steroid hormones were separated by HPLC, eluted using a reverse phase C18 gradient with electrospray positive ionization, followed by quantification by tandem mass spectrometry (MS/MS). Data were acquired on a MassHunter Workstation Acquisition version B03.01 (Agilent Technologies, Inc.) and processed using MassHunter Quantitative Analysis for QQQ. […]

Assay [10] in a line: CEETOX_H295R_ESTRONE: CeeTox H295R High-throughput Steroidogenesis Assay for Estrone (AID 2283441).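 Note: estrone secreted into medium measured by LC-MS/MS after dansyl derivatization.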 The following applies: actives raise or lower the signal. The essentials:
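H295R cells; 48 h forskolin (10 uM) prestimulation; 48 h compound exposure, 0.1% DMSO final. Medium estrone: MTBE extraction, dansyl derivatization, HPLC-MS/MS. Bidirectional fit vs DMSO.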

Fatty acid synthase (Homo sapiens), sequence (P49327 whole entry, looked up): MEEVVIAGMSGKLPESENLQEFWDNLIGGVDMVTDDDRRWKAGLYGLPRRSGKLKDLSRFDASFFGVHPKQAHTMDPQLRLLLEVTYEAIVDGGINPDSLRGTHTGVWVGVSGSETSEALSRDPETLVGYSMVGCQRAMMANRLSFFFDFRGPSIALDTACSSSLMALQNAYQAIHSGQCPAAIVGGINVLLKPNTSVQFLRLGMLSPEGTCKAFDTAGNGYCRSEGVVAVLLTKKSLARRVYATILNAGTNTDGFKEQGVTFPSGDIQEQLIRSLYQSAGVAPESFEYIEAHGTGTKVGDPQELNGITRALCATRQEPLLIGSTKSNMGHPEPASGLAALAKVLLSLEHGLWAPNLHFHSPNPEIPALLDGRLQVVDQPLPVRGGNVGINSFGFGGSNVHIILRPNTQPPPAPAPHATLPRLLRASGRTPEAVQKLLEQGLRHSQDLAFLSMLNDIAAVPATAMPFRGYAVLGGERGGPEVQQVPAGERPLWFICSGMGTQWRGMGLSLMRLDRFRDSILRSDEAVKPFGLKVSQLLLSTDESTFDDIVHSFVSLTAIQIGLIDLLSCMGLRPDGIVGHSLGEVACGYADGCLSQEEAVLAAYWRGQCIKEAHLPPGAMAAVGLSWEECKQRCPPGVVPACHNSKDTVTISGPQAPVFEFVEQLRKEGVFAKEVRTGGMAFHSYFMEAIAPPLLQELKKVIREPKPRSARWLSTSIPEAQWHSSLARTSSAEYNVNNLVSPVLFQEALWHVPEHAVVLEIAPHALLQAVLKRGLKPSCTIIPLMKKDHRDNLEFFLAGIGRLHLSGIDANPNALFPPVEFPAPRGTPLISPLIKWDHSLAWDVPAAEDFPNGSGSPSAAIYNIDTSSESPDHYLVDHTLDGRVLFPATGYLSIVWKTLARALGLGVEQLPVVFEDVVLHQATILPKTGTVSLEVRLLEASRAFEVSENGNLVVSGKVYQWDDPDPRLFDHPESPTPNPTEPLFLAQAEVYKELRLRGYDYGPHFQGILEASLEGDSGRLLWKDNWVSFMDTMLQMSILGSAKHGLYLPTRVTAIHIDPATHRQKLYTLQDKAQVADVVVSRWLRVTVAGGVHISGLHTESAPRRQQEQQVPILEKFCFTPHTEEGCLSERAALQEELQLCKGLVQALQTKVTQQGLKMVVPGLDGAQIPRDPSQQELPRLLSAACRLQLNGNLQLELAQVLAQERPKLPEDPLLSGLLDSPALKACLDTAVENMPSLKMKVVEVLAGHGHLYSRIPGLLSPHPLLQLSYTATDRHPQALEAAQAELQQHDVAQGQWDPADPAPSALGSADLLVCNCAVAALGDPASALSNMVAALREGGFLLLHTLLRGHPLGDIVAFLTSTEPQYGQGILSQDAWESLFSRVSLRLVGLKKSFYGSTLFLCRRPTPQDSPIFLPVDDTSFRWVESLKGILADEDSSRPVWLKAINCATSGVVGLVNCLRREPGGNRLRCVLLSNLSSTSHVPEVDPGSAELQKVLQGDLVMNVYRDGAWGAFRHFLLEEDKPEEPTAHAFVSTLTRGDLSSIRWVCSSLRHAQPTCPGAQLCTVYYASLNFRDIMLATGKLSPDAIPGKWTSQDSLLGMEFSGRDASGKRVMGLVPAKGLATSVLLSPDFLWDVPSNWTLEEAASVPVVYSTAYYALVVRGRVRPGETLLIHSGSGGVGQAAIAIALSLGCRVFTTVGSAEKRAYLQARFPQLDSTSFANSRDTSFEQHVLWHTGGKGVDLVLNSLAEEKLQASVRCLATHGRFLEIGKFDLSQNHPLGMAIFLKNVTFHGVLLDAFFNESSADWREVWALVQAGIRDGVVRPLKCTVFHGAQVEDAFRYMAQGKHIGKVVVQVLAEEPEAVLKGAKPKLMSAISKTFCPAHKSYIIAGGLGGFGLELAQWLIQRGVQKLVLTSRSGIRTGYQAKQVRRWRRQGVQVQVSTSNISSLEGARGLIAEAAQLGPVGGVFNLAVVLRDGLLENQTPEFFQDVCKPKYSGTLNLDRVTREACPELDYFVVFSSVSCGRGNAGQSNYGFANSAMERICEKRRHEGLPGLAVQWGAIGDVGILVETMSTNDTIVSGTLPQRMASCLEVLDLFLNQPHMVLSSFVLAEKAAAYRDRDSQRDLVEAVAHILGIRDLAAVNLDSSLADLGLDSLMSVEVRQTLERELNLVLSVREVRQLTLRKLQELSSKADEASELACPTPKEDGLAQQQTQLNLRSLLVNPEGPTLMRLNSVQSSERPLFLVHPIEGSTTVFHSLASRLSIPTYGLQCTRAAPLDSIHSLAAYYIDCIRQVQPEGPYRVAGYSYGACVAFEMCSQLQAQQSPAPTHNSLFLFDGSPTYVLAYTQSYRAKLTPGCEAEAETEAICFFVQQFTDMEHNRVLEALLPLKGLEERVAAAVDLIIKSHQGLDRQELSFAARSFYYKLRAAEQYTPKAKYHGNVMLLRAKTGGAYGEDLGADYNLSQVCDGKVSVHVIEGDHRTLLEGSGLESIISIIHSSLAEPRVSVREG

As a reminder, the AC50 is the concentration giving half of the maximal activity seen. Consider `CC=Cc1ccc(OCC)c(O)c1`, for which the AC50 is 11 µM (active) in assay [1] and 20.7 µM (active) in assay [5]. The compound was called inactive in assay [2], in [3] and in assay [4].
For `CCOC(=O)[C@@H](C)Oc1ccc(Oc2nc3ccc(Cl)cc3o2)cc1`, the AC50 was 10.1 µM (active) in assay [1], 22.8 µM (active) in assay [4] and 25.7 µM (active) in assay [5]. In addition, the compound was classed as inactive in assay [6], in assay [2] and in [3].
With `CS(=O)(=O)OCCCCOS(C)(=O)=O`, the result in [7] and in assay [8] was inactive.
As to `Cc1cc(=O)oc2cc(N(C)C)ccc12`, the AC50 in [1] was 50 µM (active). The result in assay [2], in assay [3], in assay [4] and in assay [5] was inactive.
As to `COc1ccc(N=Nc2cc(C)c(N=Nc3ccc(S(=O)(=O)O)cc3)cc2OC)cc1`, the AC50 was 34.6 µM (active) in [1] and 50 µM (active) in assay [5]. Further, the outcome in assay [2], in assay [3] and in [4] was inactive.
For the compound `CCCCCCCCN1CCCC1=O`, the compound was called inactive in [1], in assay [2], in [3], in [4] and in [5].
Regarding `CC(C)Nc1nc(N)nc(Cl)n1`, the call in [1], in assay [2], in assay [3], in assay [4] and in assay [5] was inactive.
Regarding `CC1(C)C(=O)N(Cl)C(=O)N1Br`, the compound was classed as inactive in assay [1], in assay [2], in assay [3], in assay [4] and in [5].
With `CC(CN=Cc1ccccc1O)N=Cc1ccccc1O` (stereo unspecified), the AC50 was 1.97 µM (active) in assay [1], 4.06 µM (active) in assay [3] and 1.7 µM (active) in assay [4]. Besides, the compound was called inactive in assay [2] and in [5].
For `Nc1ccc(N)c2c1C(=O)c1ccccc1C2=O`, the AC50 is 1.51 µM (active) in assay [1] and 4.43 µM (active) in assay [4]. Further, the call in [6], in [2], in [3] and in assay [5] was inactive.
Take `CCc1cc(C(C)(C)C)c(O)c(C(C)(C)C)c1`: the compound was called inactive in assay [1], in assay [2], in assay [3], in assay [4] and in [5].
As for `COCCc1ccc(OCC(O)CNC(C)C)cc1` (stereo unspecified), the AC50 in assay [1] is 50 µM (active). In addition, the outcome in [2], in assay [3], in [4] and in assay [5] was inactive.
On to `OCc1cccc(Oc2ccccc2)c1`, for which the AC50 in assay [1] and in assay [6] was 50 µM (active) in each case. For the same compound, in assay [5], the compound was classed as inactive.
For the compound `COc1ccc(CCN2CCC(Nc3nc4ccccc4n3Cc3ccc(F)cc3)CC2)cc1`, the AC50 in assay [1] is 1.41 µM (active); in assay [2], 1.48 µM (active); in [3] it was 1.56 µM (active); in assay [4], 1.52 µM (active); in assay [5] it was 0.789 µM (active).
Regarding `BrCc1cccc(Oc2ccccc2)c1`, the AC50 is 36.5 µM (active) in assay [1], 38.2 µM (active) in [6] and 32.7 µM (active) in assay [2]. Moreover, the call in assay [3], in [4] and in assay [5] was inactive.
Regarding `CCC(C)c1cc([N+](=O)[O-])cc([N+](=O)[O-])c1OC(=O)OC(C)C` (stereo unspecified), the compound was classed as inactive in assay [1], in assay [6], in [2], in assay [3], in [4] and in [5].
For `C=C1CC[C@H](O)C/C1=C/C=C1\CCC[C@]2(C)[C@@H]([C@H](C)/C=C/[C@H](C)C(C)C)CC[C@@H]12`, the AC50 in assay [1] was 12.3 µM (active); in assay [3] it was 42.5 µM (active); in [4], 87.2 µM (active); in assay [5], 84.3 µM (active). Further, the result in [2] was inactive.
On to `CC(C)(C)CC(C)(C)c1ccc(OCCOCC[N+](C)(C)Cc2ccccc2)cc1`, for which the outcome in assay [1], in assay [2], in assay [3], in assay [4], in assay [9] and in assay [10] was inactive. Moreover, the compound was classed as inactive in assay [5].
